Source: PubChem (Broad Institute)
esBAF inh = blocks esBAF chromatin remodeling in mouse ES cells | reporter increase, % at 12.5 µM | hit rate 2% among 350,000 | Bmi1-luciferase knock-in reporter, 24 h; 100% = twice the neutral-well signal | AID 602393; in the data active = activation above about 40%;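 also: 0% = median of the plate's neutral control wells and 100% = double that signal; a rise in the Bmi1 reporter signal indicates esBAF inhibition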
HSF1 inh = HSF1 inhibition; NIH3T3-HGL HSE-luciferase, MG132-induced, luminescence 8 h; active compounds read low; activity change, negative = inhibition, % at 7.5 µM (by protocol); hit rate 0.77% among 300,000; AID 2098;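 active = more than half of replicate wells show activity change below -50%, luminescence cut by over half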;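 also: luciferase reports HSF-1 transcriptional activity via heat shock element; 0% = median of DMSO wells and -100% = zero luminescence signal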
HSF-1 act = increases HSF-1 driven luciferase reporter signal; NIH3T3-HGL HSF-1 luciferase reporter, MG132, 8 h; 100% = twice DMSO control signal; activation, % at 9 µM; hit rate 1.7% among 300,000; AID 504408;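 active = mean replicate activation of at least 50% with a set share of replicates each reaching 50%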;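 also: 0% = median of the neutral control wells and 100% = twice that signal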
Vif imaging = inhibitors of HIV Vif; AID 602346; inhibition, % at 7.49 µM; HEK293T cells, Vif self-association by quenched fluorescence, imaging, 24 h; hit rate 0.35% among 340,000; in the data active = inhibition above about 50%, passing the limit was not always enough
An asterisk follows results filed as active. This is a sample that favours compounds with a hit; in the whole collection about 3.4% have one here.

CC1Cc2ccccc2N1C(=O)/C=C/c1cccc(F)c1 (configuration not stated) was read as esBAF inh 90*, HSF1 inh 37, HSF-1 act 70* and Vif imaging -4.
Screening Cc1csc(Nc2ccc(Cl)cc2)n1 returned esBAF inh 76*, HSF1 inh 0, HSF-1 act 1 and Vif imaging -3.
COC(=O)c1c(C)[nH]c(C(=O)CSc2ccc(Cl)cc2)c1C was read as esBAF inh 38, HSF1 inh 55, HSF-1 act 91* and Vif imaging 5.
Cc1cc(OCc2cc(C(=O)N(C)C3CCOC3)no2)cc(C)c1Cl (configuration not stated) was read as esBAF inh 83*, HSF1 inh 48, HSF-1 act 64* and Vif imaging -6.
`N#Cc1ccc(N2Cc3ccccc3C2=NC(=O)c2cccnc2Cl)cc1` gave HSF1 inh -1, HSF-1 act 15 and Vif imaging -4.
COc1ccccc1N1CCN(/N=C/C=C\c2ccco2)CC1 was read as esBAF inh 11, HSF1 inh 55, HSF-1 act 80* and Vif imaging 2.
Screening CCN1[C@@H]2c3ccc(-c4cccc(OC)c4)c(=O)n3C[C@@H]2[C@@H](CO)[C@@H]1C(=O)OC returned esBAF inh 8.
`CCCCCCOc1ccc(/C(C)=N/NC2=NCCN2)cc1[N+](=O)[O-]` gave HSF1 inh 17, HSF-1 act inconclusive and Vif imaging -1.
`Cc1cc(NC(=O)c2cccc(Cl)c2)n[nH]1` gave esBAF inh 47*, HSF1 inh 12, HSF-1 act 3 and Vif imaging -15.
Cc1c([N+](=O)[O-])cc(S(=O)(=O)Nc2ccncc2)cc1[N+](=O)[O-] was read as esBAF inh 9, HSF1 inh 6, HSF-1 act -2 and Vif imaging 66*.
`Cc1ccc(-n2nc3c(=O)n(C(C)C(=O)NCc4ccccc4Cl)nc(C)c3c2C)cc1` (configuration not stated) gave esBAF inh -2, HSF1 inh 37, HSF-1 act 69* and Vif imaging 5.
Screening CC1=NN(C(N)=S)C(=O)C1N=Nc1ccccc1Cl (configuration not stated) returned esBAF inh 11, HSF1 inh 4, HSF-1 act 31 and Vif imaging -12.
Screening C[C@H]1CN([C@@H](C)CO)C(=O)c2cc(NC(=O)c3ccncc3)ccc2O[C@H]1CN(C)S(=O)(=O)c1cccs1 returned esBAF inh 4.
Screening c1ccc(Nc2nc(-c3ccccn3)cs2)cc1 returned esBAF inh 25, HSF1 inh 23, HSF-1 act 41 and Vif imaging 3.
Cc1cc(Br)ccc1OCc1nc(-c2cccnc2)no1 was read as esBAF inh 85*, HSF1 inh -3, HSF-1 act 5 and Vif imaging 0.
For CC(C)NC(=O)Nc1ccc2c(c1)CC(=O)N([C@@H](C)CO)C[C@@H](C)[C@@H](CN(C)Cc1ccc3c(c1)OCO3)O2 the results were esBAF inh 5.
Screening O=C(Nc1nnc(S(=O)(=O)N2CCCCCC2)s1)c1ccccc1Cl returned esBAF inh 0, HSF1 inh -70*, HSF-1 act -78 and Vif imaging 11.
`CCOc1ccc(/C=N/NC(=O)C(C)N(c2ccc(OC)cc2)S(C)(=O)=O)cc1` (configuration not stated) gave esBAF inh -3, HSF1 inh 25, HSF-1 act 64* and Vif imaging 1.
O=C(Nc1nc2ccccc2s1)c1cc2c(s1)-c1ccccc1OC2 was read as esBAF inh inconclusive, HSF1 inh 16, HSF-1 act 32 and Vif imaging 10.
For CCCNC(=O)N1C[C@@H](C)[C@H](OC)CN(C)C(=O)c2cc(NC(=O)C3CCC3)ccc2OC[C@H]1C the results were esBAF inh -4.
For CCOC(=O)c1sc2c(c1C)C(c1cccs1)C1=C(CCCC1=O)N2 (configuration not stated) the results were HSF1 inh 28, HSF-1 act 79* and Vif imaging 2.
Screening Cc1cc(NC(=O)c2cc(CC(C)C)on2)no1 returned esBAF inh 31, HSF1 inh 13 and HSF-1 act 17.
Screening C[C@H]1CN([C@@H](C)CO)C(=O)c2cccc(NS(=O)(=O)c3cccs3)c2O[C@@H]1CN(C)CC1CCCCC1 returned esBAF inh -3.
`CN(C)C(=O)C[C@@H]1CC[C@H]2[C@@H](COC[C@H](O)CN2CC2CC2)O1` gave esBAF inh 0.
Screening CN1C(=O)c2cc(NC(=O)Nc3cccc(Cl)c3)ccc2OC[C@@H]2O[C@H](CC(=O)O)CC[C@H]21 returned esBAF inh 5.
Screening CC(/C=N/NC(=O)c1sc(N)nc1C)=C\c1ccccc1 returned HSF1 inh 44, HSF-1 act 75* and Vif imaging 5.
Nc1c(C(=O)Nc2ccc3c(c2)OCCO3)nnn1Cc1cccc(F)c1 was read as esBAF inh 69*, HSF1 inh 19, HSF-1 act 41 and Vif imaging 20.
Screening CCOC(=O)COn1c(=O)c(-c2ccc(F)cc2)[n+]([O-])c2ccccc21 returned esBAF inh -4, HSF1 inh -3, HSF-1 act -11 and Vif imaging -16.
For O=C(CN1CCN(Cc2ccccc2Cl)CC1)N/N=C/C=C/c1ccco1 the results were esBAF inh -5, HSF1 inh 8, HSF-1 act 39 and Vif imaging 7.
Screening COc1cc(OC)c2c(c1)O/C(=C\c1ccccc1)C2=O returned esBAF inh 58*, HSF1 inh 23, HSF-1 act 39 and Vif imaging 33.
`CCOC(=O)C1=C(C)N(C[C@@H]2CC[C@@H](Cc3ccc4cc(OC)ccc4c3)O2)C(=O)NC1c1ccc(OC)cc1` (some centres not stated) gave esBAF inh -6 and Vif imaging -7.
Screening O=C(N/N=C/C=C\c1ccco1)c1ccccn1 returned HSF1 inh 33, HSF-1 act 62* and Vif imaging 4.
O=C(NCc1cccc(C(F)(F)F)c1)c1cccc2c1C(=O)c1ccc(N3CCC(Cc4ccccc4)CC3)cc1S2(=O)=O was read as esBAF inh 0 and Vif imaging 122*.
CC1COc2ccccc2N1S(=O)(=O)c1ccc(Cl)cc1 (configuration not stated) was read as HSF1 inh -4, HSF-1 act 0 and Vif imaging 0.
For CO[C@H]1CN(C)C(=O)c2ccc(NC(=O)Cc3ccccc3)cc2OC[C@@H](C)N(CC2CC2)C[C@@H]1C the results were esBAF inh -4.
CC(=O)N(C)C[C@@H]1Oc2cc(-c3ccccc3C)ccc2S(=O)(=O)N([C@H](C)CO)C[C@@H]1C was read as esBAF inh -1.
Screening CCn1cc([N+](=O)[O-])c(C(=O)Nc2nc(-c3ccc(C)c(C)c3)c(C)s2)n1 returned HSF1 inh 39, HSF-1 act 61* and Vif imaging 3.
COc1cccc(S(=O)(=O)N[C@H]2CC[C@@H](CC(=O)NCc3ccc(F)cc3)O[C@H]2CO)c1 was read as esBAF inh 3.
